Laboratory results: ChEMBL document CHEMBL1961873, “Compounds: GSK PKIS; Assays: Nanosyn kinase panel” (2012)

target: Tyrosine-protein kinase Lck (Homo sapiens) (UniProt P06239); conditions: at 0.1 µM
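Further: reported values are mean percent inhibition of Lck.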

Tyrosine-protein kinase Lck (Homo sapiens), sequence (P06239 2-509 limits assumed): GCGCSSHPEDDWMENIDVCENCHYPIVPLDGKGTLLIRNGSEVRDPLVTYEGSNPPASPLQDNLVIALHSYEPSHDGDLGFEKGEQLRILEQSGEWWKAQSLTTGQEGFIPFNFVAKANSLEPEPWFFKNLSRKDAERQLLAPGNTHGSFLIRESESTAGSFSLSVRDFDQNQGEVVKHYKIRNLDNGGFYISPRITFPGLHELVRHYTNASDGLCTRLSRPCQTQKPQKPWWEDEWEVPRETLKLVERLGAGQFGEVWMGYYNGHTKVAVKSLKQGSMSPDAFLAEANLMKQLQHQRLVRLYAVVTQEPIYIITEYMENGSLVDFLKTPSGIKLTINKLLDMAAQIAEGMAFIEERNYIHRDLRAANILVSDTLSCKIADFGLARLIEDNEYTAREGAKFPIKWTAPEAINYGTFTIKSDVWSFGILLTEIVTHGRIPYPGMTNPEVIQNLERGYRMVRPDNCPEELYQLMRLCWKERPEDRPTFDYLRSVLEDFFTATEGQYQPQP

Row | Compound | inhibition [%]
1 | CN1CCC(C(=O)Nc2n[nH]c3nnc(-c4ccccc4)cc23)CC1 | 1.6
2 | COc1cc2ncn(-c3cc(OCc4ccccc4C(F)(F)F)c(C(N)=O)s3)c2cc1OC | 0.99
3 | CCn1c(-c2nonc2N)nc2ccncc21 | 1.33
4 | COc1cc2ncn(-c3cc(OCc4ccccc4Cl)c(C(N)=O)s3)c2cc1OC | 2.94
5 | CC1=C(C(=O)Nc2ccc3[nH]ncc3c2)C(c2ccc(Cl)c(Cl)c2)CC(=O)N1 (stereo not drawn) | 4.63
6 | CS(=O)(=O)CCN(CC#N)Cc1ccc(-c2ccc3ncnc(Nc4ccc(OCc5cccc(F)c5)c(Cl)c4)c3c2)o1 | -1.83
7 | Nc1ncnc2occ(-c3ccc(NC(=O)Nc4cccc(C(F)(F)F)c4)cc3)c12 | 12.1
8 | NC(=O)c1ccc(-c2nc(-c3ccccn3)c(-c3ccc4c(c3)OCO4)[nH]2)cc1 | 2.19
9 | O=C1NC(=O)C(N2CCc3ccccc32)=C1c1ccc(Cl)cc1 | 1.6
10 | O=C1NC(=O)C(c2ccc(Cl)cc2)=C1Nc1ccc(Cl)c(C(=O)O)c1 | -0.44
11 | NC(=O)c1cccc(Nc2nccc(Nc3cccc4[nH]ncc34)n2)c1 | 36.7
12 | CNC(=O)c1cncc(/C=C/c2c(Cl)cccc2Cl)c1 | 1.21
13 | COc1ccc(-c2coc3ncnc(N)c23)cc1 | 1.13
14 | Cc1nn(C)c2cc(N(C)c3ccnc(Nc4cccc(S(N)(=O)=O)c4)n3)ccc12 | 14
15 | O=C1NC(=O)C(c2cccc(Cl)c2)=C1Nc1ccc(O)c(Cl)c1 | 1.6
16 | O=C1Nc2ccc(C(=O)c3ccco3)cc2C1=Cc1cc(Cl)c(O)c(Cl)c1 | 2.53
17 | NS(=O)(=O)c1ccc(N/N=C2\C(=O)Nc3ccc(C(=O)NCCc4c[nH]cn4)cc32)cc1 | 4.09

Row | Compound | inhibition [%]
18 | Nc1nc(-c2ccc3c(c2)C(=Cc2cc(Br)c(O)c(Br)c2)C(=O)N3)cs1 | -1.54
19 | O=C(Nc1n[nH]c2nc(-c3ccco3)c(Br)cc12)C1CC1 | 1.39
20 | Cn1cc(C=C2C(=O)Nc3cccnc32)c2ccccc21 | 4.03
21 | CC1=C(C(=O)Nc2ccc3[nH]ncc3c2)C(c2ccc(F)cc2)NC(=O)N1 (stereo not drawn) | -0.28
22 | CCn1c(-c2nonc2N)nc2c(N3CCCC3)nccc21 | -2.27
23 | COc1cc2c(cc1Nc1nc(N3CCc4ccccc43)c3cc[nH]c3n1)N(C(=O)CN(C)C)CC2 | 1.15
24 | Cc1cccc(-c2n[nH]cc2-c2ccc3ncccc3n2)n1 | 0.45
25 | CCc1cccc(NC(=O)Nc2ccc(Oc3ccc4nc(NC(=O)OC)[nH]c4c3)cc2)c1 | 5.87
26 | COc1ccc(-c2nn3ncccc3c2-c2ccnc(Nc3ccc(Cl)c(C(F)(F)F)c3)n2)cc1 | -0.04
27 | Nc1ncnc2occ(-c3ccc(NC(=O)Nc4cc(C(F)(F)F)cc(C(F)(F)F)c4)cc3)c12 | 6.28
28 | COC(=O)Nc1nc2cc(Oc3ccc(NC(=O)Nc4cccc(C(=O)O)c4)cc3)ccc2[nH]1 | -2.73
29 | [O-][S+]1CCN(Cc2ccc(-c3ccc4ncnc(Nc5ccc(OCc6ccccc6)c(F)c5)c4c3)o2)CC1 | 1.81
30 | COc1cc(C=NNc2ncnc3c2cnn3-c2ccccc2)ccc1O | 19.4
31 | NCc1ccc(-c2nc(-c3ccc(Cl)c(O)c3)c(-c3ccncc3)[nH]2)cc1 | 5.93
32 | Cc1nnc(-c2ccc(C)c(-c3ccc(C(=O)Nc4cccc(C#N)c4)cc3)c2)o1 | 1.89
33 | CCn1c(-c2nonc2N)nc2c(C#CC(C)(C)O)nc(OC[C@@H](N)c3ccccc3)cc21 | -1.85
